The values below come from article PMC5540273 (PLoS ONE, 2017).

“And” between values parts separate entries of the source, which are not always exact repeats. Equal values may be shown once. Read-outs that look alike come from different tables or passages of the source.

Test systems include DYRK1A; DYRK1B; DYRK2; EGFR; EIF2AK1; EPHA1; EPHA2; EPHA3; EPHA4; EPHA5; EPHA6; EPHA7; EPHA8; EPHB1; EPHB2; EPHB3; EPHB4; EPHB6.
Common to all, as to details: n = 1
Another assay deals with T1, DRAK1.
T1 construct: gene STK17A

In a further assay the test system is T2, DRAK2.
T2 construct: gene STK17B

[1] abbreviates: concentration: 1 μM,replicates: in singlicate, 1 µM.
Where [2] appears, read: concentration: 1 μM, replicates: in singlicate.
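Note: KINOMEscan kinase panel screen.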

On to `Cc1ccc(NC(=O)Nc2cccc(C(F)(F)F)c2)cc1` [GSK955403], for which the “%Inh” value with DRAK1 (1 µM) is 15%; in the assay with DRAK2 (1 µM), 0%; in the assay with DYRK1A (1 µM), 0%; with DYRK1B (1 µM), 0%; with DYRK2 (1 µM), 0%; in the assay with EGFR (1 µM), 0%. The “%Inh” value in the assay on EIF2AK1 (1 µM) is 0%; in the assay on EPHA1 (1 µM) it was 17%; in the assay with EPHA2 (1 µM), 0%; in the assay with EPHA3 (1 µM), 0%; in the assay on EPHA4 (1 µM) it was 6%; in the assay on EPHA5 (1 µM), 0%. For the same compound, the “%Inh” value in the assay with EPHA6 (1 µM) is reported as 0%; in the assay on EPHA7 (1 µM), 2%; with EPHA8 (1 µM), 3%; in the assay on EPHB1 (1 µM), 5%; with EPHB2 (1 µM), 3%; in the assay with EPHB3 (1 µM) it was 0%. In addition, the “%Inh” value in the assay on EPHB4 (1 µM) is given as 0%; in the assay on EPHB6 (1 µM), 21%.
As for `O=C(O)COc1ncnc2cc(-c3ccc4[nH]ncc4c3)sc12`, the figures for the “%Inh” value in the assay with DRAK1 (1 µM) and with DRAK2 (1 µM) were 83% and 99.3%, respectively.
Take `CSc1nn2c(=O)cc(N3CCOCC3)nc2n1Cc1cccc(C(F)(F)F)c1C` [GSK2363608]: the “%Inh” value in the assay with DRAK1 (setting [1]) is 0% and 17%; in the assay on DRAK2 (setting [1]), 0% and 8%; in the assay with DYRK1A (setting [1]), 23% and 21%; in the assay on DYRK1B (setting [1]), 8% and 13%; with DYRK2 (setting [1]), 16% and 14%; in the assay on EGFR (setting [1]), 36% and 20%. The “%Inh” value with EPHA1 (setting [1]) is 28% and 9%; with EPHA2 (setting [1]), 5% and 0%; in the assay on EPHA4 (setting [1]), 2% and 23%; in the assay with EPHA6 (setting [1]), 0% and 12%; with EPHA7 (setting [1]), 8% and 6%; in the assay with EPHA8 (setting [1]) it was 0% and 18%. The “%Inh” value in the assay with EPHB1 (setting [1]) is 0% and 9%; in the assay on EPHB3 (setting [1]), 3% and 28%; in the assay with EPHB4 (setting [1]) it was 13% and 17%; in the assay with EPHB6 (setting [1]), 29% and 12%.
With `COC(=O)c1c(-c2ccccc2)c2cc(C(=O)O)ccc2c(=O)n1Cc1ccccc1`, the “%Inh” value in the assay on DRAK1 (setting [2]) turned out to be 0%; in the assay with DRAK2 (setting [2]), 0%; in the assay with DYRK1A (setting [2]) it was 7%; with DYRK1B (setting [2]), 32%; with DYRK2 (setting [2]), 0%; with EGFR (setting [2]), 0%. Further, the “%Inh” value is given as 0% in the assay with EIF2AK1 (setting [2]); 0% with EPHA1 (setting [2]); 3% in the assay with EPHA2 (setting [2]); 15% with EPHA3 (setting [2]); 0% in the assay with EPHA4 (setting [2]); 0% in the assay on EPHA5 (setting [2]). Further, the “%Inh” value in the assay on EPHA6 (setting [2]) is reported as 0%; in the assay with EPHA7 (setting [2]), 0%; in the assay with EPHA8 (setting [2]), 0%; with EPHB1 (setting [2]), 6%; in the assay on EPHB2 (setting [2]), 12%; with EPHB3 (setting [2]), 0%. The “%Inh” value in the assay with EPHB4 (setting [2]) and in the assay on EPHB6 (setting [2]) was 0% in each case.
With `O=c1cc(N2CCOCC2)nc2n(Cc3cccc(Cl)c3Cl)ccn12` [GSK2286295], the “%Inh” value in the assay with DRAK1 (setting [2]) stood at 0%; with DRAK2 (setting [2]) it was 0%; in the assay with DYRK1A (setting [2]), 14%; with DYRK1B (setting [2]), 30%; with DYRK2 (setting [2]), 21%; with EGFR (setting [2]), 20%. Besides, the “%Inh” value in the assay on EIF2AK1 (setting [2]) is given as 0%; with EPHA1 (setting [2]) it was 0%; in the assay on EPHA2 (setting [2]), 4%; in the assay on EPHA3 (setting [2]), 18%; with EPHA4 (setting [2]), 0%; in the assay on EPHA5 (setting [2]), 0%. Further, the “%Inh” value with EPHA6 (setting [2]) is on record as 0%; with EPHA7 (setting [2]) it was 3%; with EPHA8 (setting [2]), 12%; in the assay with EPHB1 (setting [2]) it was 13%; in the assay with EPHB2 (setting [2]) it was 0%; in the assay on EPHB3 (setting [2]), 11%. Also, the “%Inh” value stood at 14% with EPHB4 (setting [2]) and 24% with EPHB6 (setting [2]).
As to `O=C(Nc1n[nH]c2cc(-c3cccc(F)c3F)ccc12)C1CC1` [SB-733894], the “%Inh” value in the assay with DRAK1 (setting [2]) is on record as 0%; in the assay with DRAK2 (setting [2]), 0%; in the assay on DYRK1A (setting [2]), 2%; with DYRK1B (setting [2]), 0%; in the assay on DYRK2 (setting [2]) it was 14%; in the assay on EGFR (setting [2]) it was 12%. Further, the “%Inh” value is listed as 23% in the assay with EIF2AK1 (setting [2]); 13% in the assay on EPHA1 (setting [2]); 16% in the assay with EPHA2 (setting [2]); 18% in the assay with EPHA3 (setting [2]); 1% in the assay on EPHA4 (setting [2]); 0% in the assay with EPHA5 (setting [2]). The “%Inh” value is reported as 0% in the assay on EPHA6 (setting [2]); 0% with EPHA7 (setting [2]); 0% in the assay with EPHA8 (setting [2]); 0% in the assay on EPHB1 (setting [2]); 20% in the assay on EPHB2 (setting [2]); 10% with EPHB3 (setting [2]). Also, the entries for the “%Inh” value in the assay with EPHB4 (setting [2]) and in the assay with EPHB6 (setting [2]) were 62% and 31%, respectively.
`NC(=O)c1nnc2ccccc2c1N`: the “%Inh” value in the assay on DRAK1 (setting [2]) came out at 41%; in the assay with DRAK2 (setting [2]), 33%; with DYRK1A (setting [2]), 29%; in the assay with DYRK1B (setting [2]), 16%; with DYRK2 (setting [2]) it was 39%; with EGFR (setting [2]), 0%. Besides, the “%Inh” value in the assay with EIF2AK1 (setting [2]) is 0%; in the assay on EPHA1 (setting [2]), 14%; with EPHA2 (setting [2]), 10%; with EPHA3 (setting [2]), 0%; in the assay on EPHA4 (setting [2]) it was 1%; in the assay with EPHA5 (setting [2]), 10%. Besides, the “%Inh” value in the assay on EPHA6 (setting [2]) is given as 0%; with EPHA7 (setting [2]), 0%; with EPHA8 (setting [2]), 0%; in the assay with EPHB1 (setting [2]), 0%; in the assay with EPHB2 (setting [2]), 13%; in the assay on EPHB3 (setting [2]) it was 0%. The “%Inh” value with EPHB4 (setting [2]) was 19%; with EPHB6 (setting [2]), 9%.
On to `COc1cc2ncnc(Nc3ccc4nc(-c5ccccc5)[nH]c4c3)c2cc1OC.Cl` [GW282450], for which the “%Inh” value in the assay with DRAK1 (setting [2]) was found to be 0%; in the assay on DRAK2 (setting [2]), 0%; in the assay on DYRK1A (setting [2]) it was 13%; in the assay with DYRK1B (setting [2]) it was 0%; in the assay on DYRK2 (setting [2]), 19%; in the assay on EGFR (setting [2]) it was 59%. Besides, the “%Inh” value with EIF2AK1 (setting [2]) came to 6%; with EPHA1 (setting [2]), 10%; in the assay with EPHA2 (setting [2]) it was 0%; in the assay on EPHA3 (setting [2]), 31%; in the assay with EPHA4 (setting [2]), 0%; in the assay with EPHA5 (setting [2]), 0%. The “%Inh” value in the assay with EPHA6 (setting [2]) amounted to 0%; in the assay with EPHA7 (setting [2]) it was 0%; with EPHA8 (setting [2]) it was 0%; in the assay with EPHB1 (setting [2]), 38%; with EPHB2 (setting [2]), 1%; in the assay with EPHB3 (setting [2]), 3%. In addition, the “%Inh” value in the assay with EPHB4 (setting [2]) turned out to be 22%; in the assay with EPHB6 (setting [2]) it was 18%.
For `O=C(Nc1ccccc1)Nc1cccc(Oc2ccc3nccn3n2)c1`, the “%Inh” value in the assay with DRAK1 (setting [2]) is given as 0%; with DRAK2 (setting [2]), 1%; in the assay on DYRK1A (setting [2]) it was 0%; in the assay with DYRK1B (setting [2]), 45%; in the assay on DYRK2 (setting [2]), 0%; with EGFR (setting [2]) it was 33%. Besides, the “%Inh” value with EIF2AK1 (setting [2]) worked out at 0%; in the assay with EPHA1 (setting [2]), 14%; with EPHA2 (setting [2]), 30%; with EPHA3 (setting [2]), 34%; in the assay with EPHA4 (setting [2]), 0%; in the assay on EPHA5 (setting [2]) it was 0%. Further, the “%Inh” value turned out to be 0% in the assay on EPHA6 (setting [2]); 0% in the assay on EPHA7 (setting [2]); 0% with EPHA8 (setting [2]); 0% in the assay with EPHB1 (setting [2]); 3% with EPHB2 (setting [2]); 0% in the assay on EPHB3 (setting [2]). Also, the “%Inh” value with EPHB4 (setting [2]) was 10%; in the assay on EPHB6 (setting [2]) it was 9%.
On to `O=C(Nc1n[nH]c2nc(-c3nccs3)c(Br)cc12)C1CCCC1` [SB-742609], for which the “%Inh” value with DRAK1 (setting [2]) is listed as 4%; in the assay on DRAK2 (setting [2]), 0%; with DYRK1A (setting [2]), 16%; in the assay on DYRK1B (setting [2]), 15%; in the assay with DYRK2 (setting [2]) it was 35%; in the assay with EGFR (setting [2]), 32%. Further, the “%Inh” value in the assay with EIF2AK1 (setting [2]) was 0%; in the assay on EPHA1 (setting [2]), 17%; in the assay with EPHA2 (setting [2]), 9%; with EPHA3 (setting [2]), 0%; in the assay on EPHA4 (setting [2]), 25%; in the assay with EPHA5 (setting [2]) it was 0%. Moreover, the “%Inh” value in the assay on EPHA6 (setting [2]) came out at 20%; with EPHA7 (setting [2]) it was 10%; with EPHA8 (setting [2]), 14%; in the assay on EPHB1 (setting [2]), 0%; with EPHB2 (setting [2]), 0%; in the assay on EPHB3 (setting [2]) it was 26%. In addition, the “%Inh” value in the assay on EPHB4 (setting [2]) is given as 10%; in the assay on EPHB6 (setting [2]), 46%.
As to `Fc1cc(Cl)ccc1Nc1ccnc2cc(-c3ccc(CN4CCCCC4)o3)ccc12` [GW560116], the “%Inh” value with DRAK1 (setting [2]) stood at 33%; in the assay with DRAK2 (setting [2]), 0%; with DYRK1A (setting [2]), 0%; in the assay with DYRK1B (setting [2]) it was 0%; in the assay with DYRK2 (setting [2]), 9%; in the assay on EGFR (setting [2]), 27%. Further, the “%Inh” value in the assay on EIF2AK1 (setting [2]) was 0%; with EPHA1 (setting [2]) it was 43%; in the assay on EPHA2 (setting [2]), 6%; in the assay on EPHA3 (setting [2]) it was 33%; in the assay with EPHA4 (setting [2]), 0%; with EPHA5 (setting [2]), 0%. The “%Inh” value is 24% in the assay with EPHA6 (setting [2]); 0% in the assay on EPHA7 (setting [2]); 30% in the assay on EPHA8 (setting [2]); 12% in the assay on EPHB1 (setting [2]); 10% in the assay on EPHB2 (setting [2]); 0% in the assay on EPHB3 (setting [2]). Further, the “%Inh” value in the assay on EPHB4 (setting [2]) is listed as 12%; in the assay with EPHB6 (setting [2]), 51%.
